These results are taken from PubChem BioAssay AID1220 (Sanford-Burnham Center for Chemical Genomics, 2008).

Each structure is given as a SMILES string. In all, about 190,000 compounds went through this assay and about 1,300 (0.68%) were called active. No stated cut-off is given here; in the data, active means inhibition above about 50%; inactive means the rest. This excerpt belongs to a sample that is enriched for actives.

Chain of Mannose-6-phosphate isomerase (Homo sapiens) (P34949 whole entry, looked up): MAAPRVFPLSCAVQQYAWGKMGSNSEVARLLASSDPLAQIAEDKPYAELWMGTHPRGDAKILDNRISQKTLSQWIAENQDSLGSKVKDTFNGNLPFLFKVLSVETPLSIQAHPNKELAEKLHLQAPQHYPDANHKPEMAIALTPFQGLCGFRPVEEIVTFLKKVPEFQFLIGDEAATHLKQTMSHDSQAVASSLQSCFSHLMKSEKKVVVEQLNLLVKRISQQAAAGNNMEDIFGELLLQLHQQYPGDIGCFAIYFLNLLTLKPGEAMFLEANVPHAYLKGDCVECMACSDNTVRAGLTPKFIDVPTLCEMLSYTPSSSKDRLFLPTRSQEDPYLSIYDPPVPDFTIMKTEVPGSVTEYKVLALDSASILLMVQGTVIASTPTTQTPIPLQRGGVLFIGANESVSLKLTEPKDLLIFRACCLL

The experiment concerns the target Mannose-6-phosphate isomerase (Homo sapiens) (UniProt P34949). In words: human PMI inhibitors, high substrate, primary screen, biochemical, fluorescence intensity, high mannose 6-phosphate (AID 1220). The settings on record: recombinant PMI enzyme, coupled fluorescence intensity; at 20 µM; active compounds read high.
Turning to `COC(=O)c1ccc(CSc2nnc(-c3ccc4c(c3)OCO4)n2-c2ccccc2)o1`, the inhibition – broadly, the drop in the measured response relative to a control, in per cent – was -8.3% (inactive).
On to `COC(=O)c1cn(CC(=O)NC2CCCCCC2)c2ccccc12`, for which the inhibition is 4.4% (inactive).
For `COc1cc(OC)c(/C=N/NC(=O)c2ccncc2)cc1Br`, the inhibition was -19.4% (inactive).
Turning to `O=C(CN1C(=O)C2C3C=CC(C4CC34)C2C1=O)NCc1ccco1` (centres undefined), the inhibition is 13% (inactive).
The figure for `Nc1nc(F)cc(NCc2ccccc2)n1` is 10.5% (inactive); for `COc1ccc2nc(N=Nc3c(O)ccc4ccccc34)sc2c1` it is 24.5% (inactive).
For `CCOC(=O)c1ccccc1NC(=O)CSc1ccccc1`, the inhibition is -10.2% (inactive).
As to `O=C(N/N=C\c1cccc([N+](=O)[O-])c1O)C1COc2ccccc2O1` (centres undefined), the inhibition is -15.4% (inactive).
For `O=C(O)c1ccc(CSCc2ccco2)cc1` the value was 4.1% (inactive); for `COc1ccc(S(=O)(=O)NCc2cccs2)cc1`, -18.3% (inactive).
On to `Cc1cc(NC(=O)COC(=O)CCCOc2ccc(Cl)cc2C)no1`, for which the inhibition is 4.5% (inactive).
For `O=C(NCC(c1cccnc1)N1CCN(c2ccccc2)CC1)C1CCCCC1` (centres undefined) the value was 8.8% (inactive).
Take `CN1c2cccc3cccc(c23)N(C)C1c1cccs1`: the inhibition was 58.6% (active).
On to `COc1ccc(N2C(N)=C(C#N)C(c3ccsc3)C3=C2CCCC3=O)c(OC)c1` (centres undefined), for which the inhibition is 62% (active).
The figure for `CCOc1ccc(NC(=O)CSc2nc3c(c(=O)n2C)SC(C)C3)cc1` (centres undefined) is 4.9% (inactive).
For the molecule `CSCCC(NS(=O)(=O)/C=C/c1ccccc1)C(=O)O` (centres undefined), the inhibition is -6.2% (inactive).
Regarding `COc1ccccc1NCC(=O)N/N=C(\C)c1ccc(Br)s1`, the inhibition was 11.6% (inactive).
As to `CCc1ccc(N=c2c([N+](=O)[O-])nn(-c3ccccc3)n2O)cc1`, the inhibition was 2.1% (inactive).
For `Cc1c(C(=O)Oc2cccc3cccnc23)cccc1[N+](=O)[O-]` the value was 36.1% (inactive).
For `CCOC(=O)c1cn2ccc(C)cc2n1` the value was 10% (inactive); for `CCN(CC)c1ccc(/C=N/N2CCOCC2)cc1`, 14.3% (inactive).
Turning to `O=C(Cc1c(F)cccc1Cl)N1CCOCC1`, the inhibition is -13.4% (inactive).
Consider `CCNC(=S)Nc1cc(OC)c(NC(=O)c2ccco2)cc1OC`, for which the inhibition is 33.9% (inactive).
Turning to `COc1ccc(NC(=S)Nc2cccc(C(C)=O)c2)cc1OC`, the inhibition is 50.5% (active).
`COC(=O)CN1C(=O)C2(C(C#N)=C(N)Oc3c2c(C)nn3-c2ccccc2)c2ccccc21` (centres undefined): the inhibition was 58.9% (active).
Consider `O=c1n(-c2ccc(Br)cc2)cnn1-c1ncccc1[N+](=O)[O-]`, for which the inhibition is -0.4% (inactive).
The figure for `O=C1Nc2ccc(NS(=O)(=O)c3cccs3)c3cccc1c23` is 65.7% (active); for `O=C(/C(=N/N=C/c1ccc(O)c(O)c1)c1ccccc1)c1ccccc1` it is 24.9% (inactive).
In the case of `Cc1ccc(C=Nc2ccc(N(C)C)cc2)o1`, the inhibition is 51.8% (active).
For `O=C(CCN1C(=O)C2C3C=CC(C4CC34)C2C1=O)Oc1ccccc1` (centres undefined), the inhibition is -3.5% (inactive).
As for `Nc1nc(-c2ccco2)nc(N2CCCCC2)n1`, the inhibition was 2.4% (inactive).
As for `CCCc1c(O)nc(SCC(=O)NCCc2ccc(OC)c(OC)c2)[nH]c1=O`, the inhibition was 6.4% (inactive).
As for `CCc1ccccc1N1CSC2=C(C#N)C(c3cc(OC)c(OC)cc3OC)CC(=O)N2C1` (centres undefined), the inhibition was 9% (inactive).
For the molecule `Cc1ccc2n(n1)c(=O)c(Cc1ccccc1)c([O-])[n+]2-c1ccccc1`, the inhibition was 7.7% (inactive).
In the case of `CC1=C(C)C(=O)C(N2CCOCC2)=CC1=O`, the inhibition is -17.5% (inactive).
Turning to `CCOc1cc(NC(=S)NC)c(OCC)cc1NC(=O)c1ccc(OC)cc1`, the inhibition is 49.8% (inactive).
On to `Nc1c(C(=O)NCc2ccco2)c2nc3ccccc3nc2n1CCc1ccccc1`, for which the inhibition was 34.8% (inactive).
On to `Cc1ccc(C)c2nc3sc(C(=O)N4CCOCC4)c(N)c3cc12`, for which the inhibition was 2.2% (inactive).
Consider `Cc1ccc(NC(=S)Nc2ccc3cn[nH]c3c2)c(C)c1`, for which the inhibition is 44% (inactive).
For `Cc1ccc(N2C(=O)C(O)(C(F)(F)F)C3=C2CC(C)(C)CC3=O)cc1C` (centres undefined), the inhibition was -10% (inactive).
For `O=C(NCc1ccco1)C(C(=O)c1ccccc1)n1ccccc1=O` (centres undefined) the value was 1% (inactive); for `O=C(O)C1CC(O)CN1c1nc(Cl)ccc1[N+](=O)[O-]` (centres undefined), 64.1% (active).
For the molecule `Fc1ccc2nc(C3CCCCN3Cc3nc(CC4CC4)no3)[nH]c2c1` (centres undefined), the inhibition was 53.6% (active).
As to `COc1cc(OC)c(Cl)cc1N`, the inhibition is 44.9% (inactive).
In the case of `COc1ccc(OC)c2sc(NC(=O)CCSc3ccccc3)nc12`, the inhibition is 2.1% (inactive).
As for `C/C(=C\C(=S)Nc1ccccc1)Nc1ccccc1`, the inhibition is -1.1% (inactive).
Regarding `Nc1nonc1-n1nnc(C(=O)O)c1-c1cccs1`, the inhibition was 0.4% (inactive).
The figure for `Cc1ccc(/C=N/NC(=O)c2nnn(-c3nonc3N)c2CSc2ccc(Cl)cc2)cc1` is -7% (inactive).
Turning to `Cc1ccc2cccc(NC(=O)C(F)(F)F)c2n1`, the inhibition was 9.3% (inactive).
For `c1ccc(CC2CNc3ccccc3CN2)cc1` (centres undefined) the value was -7% (inactive); for `Cn1c(=O)[nH]c(=O)c2c1nc(SCCN1CCOCC1)n2Cc1ccccc1`, 6.9% (inactive).
As to `CCOc1cc(NC(=S)NCCCN2CCOCC2)c(OCC)cc1NC(=O)c1ccccc1`, the inhibition is 24.1% (inactive).
For `COc1ccc(C(=O)/C=C2\NCC3c4ccccc4CCN3C2=O)cc1` (centres undefined) the value was -140% (inactive); for `O=C(NC1CCCC1)C(c1cc2c(cc1[N+](=O)[O-])OCO2)N1CCCC1` (centres undefined), 23.9% (inactive); for `O=C(c1ccc(C(F)(F)F)cc1)N1CCC(=O)N(C(COCc2ccccc2)Cc2ccccc2)CC1` (centres undefined), -5.1% (inactive).
The figure for `Nc1c(N2CCCC2)cc(Cl)c2nonc12` is 55.1% (active).
In the case of `Cc1ccc(C(=O)ONc2ccc(N=NC(=O)c3ccccc3O)cc2)cc1`, the inhibition is -5.4% (inactive).
For `O=C(OCC(=O)N1CCCC1)c1ccccc1OCc1ccccc1` the value was 4.1% (inactive); for `O=C(/C=C\c1ccccc1)Oc1cccc2cccnc12`, 51.9% (active).
Turning to `O=C(NCc1ccccc1)C1=C[C@@H](c2csc3ccccc23)C[C@@H](OCCCCO)O1`, the inhibition was 53.8% (active).
`COc1cccc(C2=NOC(C(=O)NC(C)C)C2)c1` (centres undefined): the inhibition was 3.6% (inactive).
As for `N#CC1(C#N)CC(C=O)=C(N)C1(C#N)CC(=O)c1ccc(F)cc1` (centres undefined), the inhibition is 52.8% (active).
The figure for `CC(/C=N/NC(=O)c1cc(-c2ccncc2)nc2ccccc12)=C\c1ccco1` is 11.8% (inactive); for `Cc1ccc(S(=O)(=O)/N=C(\c2ccccc2)N(C)S(=O)(=O)c2ccccc2)cc1` it is -11.9% (inactive); for `CCNC(=S)N/N=C/c1ccccc1[N+](=O)[O-]` it is -1.5% (inactive).
The figure for `O=C1OC(Nc2ncccn2)c2ccccc21` (centres undefined) is 5.1% (inactive); for `CC(=O)Nc1ccc(C(=O)n2nc(C)cc2C)cc1` it is -3.3% (inactive); for `COc1cc(O)c(C(C)=O)cc1OC` it is -17% (inactive).
In the case of `CCC(=O)Nc1c(C#N)c2nc3ccccc3nc2n1C1CCCCC1`, the inhibition was 17.4% (inactive).
Turning to `O=C(N/N=C/c1coc2ccccc2c1=O)c1cn(-c2ccccc2)nc1-c1ccc(F)cc1`, the inhibition is -12.2% (inactive).
Take `Cc1ccc(C)c(N2CCN(C(=S)Nc3ccc4nc(N5CCN(C)CC5)cc(C)c4c3)CC2)c1`: the inhibition is 24.4% (inactive).
Regarding `N#Cc1nc(-c2cccs2)oc1NCC1CCCO1` (centres undefined), the inhibition was 0.2% (inactive).
On to `COc1cc(CNc2ccc(N3CCCC3)cc2)ccc1OCc1ccccc1F`, for which the inhibition was 55.7% (active).
For `CCOc1cc(NC(=S)NCCCN2CCOCC2)c(OCC)cc1NC(=O)c1cccc(F)c1` the value was 49.5% (inactive); for `COc1ccccc1-c1nc2ccccc2nc1-c1ccccc1OC`, 2.8% (inactive).
Turning to `CCN(C(=O)COc1cccc2cccnc12)C1CCS(=O)(=O)C1` (centres undefined), the inhibition is 63.2% (active).
With `NC(=O)C1=C[C@@H](c2ccccc2)C[C@@H](OCc2ccc(CO)cc2)O1`, the inhibition was 66% (active).
For `Nc1ccccc1N1CCOCC1`, the inhibition was -0.3% (inactive).
With `CCOc1cc(NC(=S)Nc2ccccc2)c(OCC)cc1NC(=O)c1ccc(OC)cc1`, the inhibition is 56.8% (active).
For `COc1ccc(NC(=O)c2cc(Br)c(Br)s2)cn1`, the inhibition is 53.2% (active).
With `CCCNCC1C(Oc2ccc(Cl)cc2)C(=O)N1c1ccccc1C` (centres undefined), the inhibition was -6% (inactive).
The figure for `COc1ccc(CN2CCCC(CNC(=O)c3ccc(F)cc3)C2)c(F)c1` (centres undefined) is -6% (inactive); for `CCOc1cc(NC(=S)Nc2cccc(C)c2)c(OCC)cc1NC(=O)CC(C)C` it is 17.5% (inactive).
`Cc1ccc(C)n1-c1ccc(C(=O)O)cc1`: the inhibition is 0.2% (inactive).
As for `CCOC(=O)c1cnc2ccc(OCC)cc2c1NCc1cccnc1`, the inhibition is 62.8% (active).
The figure for `Cc1cccc(NCc2ccccc2O)c1C` is 25.8% (inactive); for `CCc1cccc(NC(=O)CS(=O)Cc2nc(-c3ccc(C)cc3)oc2C)c1` (centres undefined) it is 6.8% (inactive); for `CC(OC(=O)c1cccnc1)C(=O)Nc1ccc2c(c1)OCO2` (centres undefined) it is 2.7% (inactive).
`COc1ccccc1NC(=O)CC1S/C(=N/N=C2\CCCc3ccccc32)NC1=O` (centres undefined): the inhibition is 6.9% (inactive).
The figure for `CSc1nc2sc3c(c2c(=O)n1C1CCCCC1)CCN(C)C3` is 10.7% (inactive).
The figure for `O=S(=O)(NCc1ccncc1)c1ccccc1` is -9.4% (inactive); for `O=C(Cn1cnc2ccccc2c1=O)NCCC(=O)Nc1ccc2c(c1)OCCO2` it is -6.6% (inactive); for `Cc1ccc(S(=O)(=O)O/N=C2\CCCc3ccccc32)cc1` it is -0.1% (inactive).
Consider `CC(C)(C)c1ccc(OCC(=O)N/N=C/c2ccsc2)cc1`, for which the inhibition was 54.9% (active).
For the molecule `Cc1ccccc1CSc1nc2c(c(=O)[nH]1)CCC2`, the inhibition is 6.8% (inactive).
In the case of `O=c1c(-c2nnc(SCc3ccc(Cl)cc3Cl)o2)cccn1Cc1ccccc1`, the inhibition was 7.2% (inactive).
For `CCc1ccc(NC(=O)c2c(C(=O)Nc3ccccc3)sc3nc(C)cc(=O)n23)cc1` the value was -2.4% (inactive).
Regarding `CCCCn1c2nc3ccccc3nc2c2c(=O)n(CCC)cnc21`, the inhibition is 7.3% (inactive).
Consider `Cc1ccc(N2CCN(C(=S)c3ccc(-c4cccc([N+](=O)[O-])c4)o3)CC2)cc1`, for which the inhibition was 26.5% (inactive).
In the case of `CCN(CC)c1ccc(N=Cc2ccccc2[N+](=O)[O-])cc1`, the inhibition is 64.4% (active).
With `CSc1nsc(/C=C/Nc2ccc(O)cc2C)c1C#N`, the inhibition was 65.8% (active).
The figure for `Cn1c(Cc2ccccc2)nnc1SCC(=O)N1CCOCC1` is -5.3% (inactive); for `COc1ccc(C(=O)Oc2cccc3cccnc23)cc1[N+](=O)[O-]` it is 51.9% (active).
Regarding `NS(=O)(=O)c1ccc(CCNC(=O)c2ccc(S(=O)(=O)N3CCCCC3)cc2)cc1`, the inhibition is -2.8% (inactive).
